Bioassay records: PubChem BioAssay, several laboratories
A selection: hits, their analogues and other compounds. The true share with any hit is near 3.1%.
Calb FLC: C. albicans growth inhibition with fluconazole, primary screen, CaCi-2 strain, Alamar Blue fluorescence; C. albicans CaCi-2 (fluconazole-resistant clinical isolate) + fluconazole, 48 h; growth inhibition, % (test concentration not listed); actives 0.57% (n = 300,000);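 active means growth inhibition above about 58% in most replicates, limit read from the data, passing the limit was not always enough; inconclusive means exactly half the replicates above a set limit; inactive means most replicates below a set limit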;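 further: all wells also contain fluconazole at 8 µg/ml as a sub-toxic cotreatment; 0% = median of DMSO wells and 100% = median of geldanamycin control wells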
NadD block: inhibitors of S. aureus NadD, primary screen, biochemical, colorimetric, uHTS; actives 0.78% (n = 360,000); Nicotinate-nucleotide adenylyltransferase NadD (Staphylococcus aureus N315); inhibition, % at 20 µM; purified NadD enzyme, colorimetric absorbance read-out; in the data active means inhibition above about 26%
ATG4B inhibitor: ATG4B protease inhibitors, primary screen, biochemical, fluorescence, uHTS | Cysteine protease ATG4B (Homo sapiens), Q9Y4P1 | ATG4B cleavage of LC3-PLA2, NBD-HPC fluorescence, 1 h | inhibition, % at 8.33 µM | actives 0.51% (n = 340,000) | AID 504462, 2011; in the data active means inhibition above about 40%
Target sequence (Q9Y4P1 whole entry, looked up): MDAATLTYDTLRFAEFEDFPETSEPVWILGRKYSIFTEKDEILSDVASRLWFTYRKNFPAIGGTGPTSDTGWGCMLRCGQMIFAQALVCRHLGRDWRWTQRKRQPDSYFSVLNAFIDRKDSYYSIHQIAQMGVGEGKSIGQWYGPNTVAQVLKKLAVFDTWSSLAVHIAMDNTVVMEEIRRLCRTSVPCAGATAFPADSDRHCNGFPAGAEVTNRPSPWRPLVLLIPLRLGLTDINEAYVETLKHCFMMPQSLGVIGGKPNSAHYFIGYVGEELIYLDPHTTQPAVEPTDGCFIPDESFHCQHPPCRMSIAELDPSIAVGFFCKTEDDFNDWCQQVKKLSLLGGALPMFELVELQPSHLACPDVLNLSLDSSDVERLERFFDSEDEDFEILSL
FAS-TE inh: FAS thioesterase domain inhibitors, primary screen, biochemical, fluorescence intensity, uHTS; recombinant FAS-TE, OMFH fluorogenic substrate, fluorescence endpoint; inhibition, % at 15 µM; actives 0.67% (n = 360,000); Fatty acid synthase (Homo sapiens), P49327;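 active means compounds whose normalised, plate-corrected inhibition of enzyme fluorescence in the single-dose primary screen is 50% or more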;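 further: 0% = DMSO with enzyme and 100% = substrate without enzyme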
SUMO Mot1 rescue: yeast Mot1-301 growth rescue at high temperature, primary screen, SUMOylation pathway inhibitor project, S. cerevisiae, ATP luminescence, 38.5C; S. cerevisiae Mot1-301 growth rescue; percent above DMSO median, 100 means doubled; growth rescue, % at 18.8 µM; actives 1% (n = 320,000); AID 2716, 2010;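 active means every valid replicate shows activation above 250% relative to neutral control wells; inactive means the rest, any valid replicate at or below 250%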;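 further: OY570 slx delta 5 strain wells were the positive control but not used for scaling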
The depositor's hits bear a star; ? = inconclusive; nt = no result given.

SMILES	Calb FLC	NadD block	ATG4B inhibitor	FAS-TE inh	SUMO Mot1 rescue
CCOC(=O)c1sc(NC(=O)c2cccnc2)c(C#N)c1C	?	-1	-2	0	21
O=[N+]([O-])c1cc(O)c2ncccc2c1	105*	nt	0	nt	-21
CCCCc1c(O)nc(SCC(=O)Nc2cccc3ccccc23)n(-c2ccccc2OC)c1=O	83*	3	-10	-7	-1
O=C(NCCc1ccccc1)c1c(O)c2cccc3c2n(c1=O)CC3	90*	-5	12	1	-14
Cc1cc2c(Nc3cccc(O)c3)ncnc2s1	6	-4	-2	-4	28
O=C(COc1ccc(Cl)cc1Br)Nc1cccc(S(=O)(=O)N2CCCC2)c1	nt	-1	-14	27	101
Oc1ccc(O)c2c1C1c3ccccc3C2c2ccccc21	78*	nt	nt	nt	6
CCOC(=O)c1sc(NC(=O)CN2C(=O)C3CC=CCC3C2=O)nc1C (configuration not stated)	nt	-2	1	-4	-7
COc1ccc(N(CC(=O)NCc2ccccc2OC)S(=O)(=O)c2ccccc2)cc1	4	-7	-1	5	175
Cc1nc2c(sc(=S)n2Cc2ccco2)c(=O)n1CC(=O)Nc1cc(F)ccc1F	12	3	0	17	-6
Cc1ccccc1Oc1nc2ccccn2c(=O)c1/C=C(\C#N)C(=O)Nc1c(C)n(C)n(-c2ccccc2)c1=O	4	9	5	-1	-7
CCCNC(=O)c1ccc2c(=O)c(O)c(-c3ccc(C)cc3)[nH]c2c1	-5	-1	8	-3	-5
N#Cc1c(NC(=S)NC(=O)c2ccccc2)sc2c1CCCC2	0	4	-8	-1	52
CCCCCc1ccc(OCCCC[n+]2cccc(C)c2)c(CCCCC)c1	106*	9	17	-17	-2
COc1ccccc1C(=O)Nc1nnc(S(=O)(=O)N2CCCCCC2)s1	-8	-7	-1	-1	337*
COc1cc([N+](=O)[O-])cc2sc(NC(=O)c3c(F)cccc3F)nc12	13	6	-4	27	4
O=C(Nc1cc2c3c(c1)C1CCCC1CN3CC1CCCC21)c1ccccc1 (configuration not stated)	89*	26	10	-10	-9
CCn1c(SCC(=O)Nc2nc3ccccc3s2)nnc1-c1ccc(OC)cc1	-1	-2	-6	-9	343*
COc1ccc(-c2cc(C(=O)NCC3CCCO3)c3ccccc3n2)c(OC)c1 (configuration not stated)	4	0	-4	-2	6
O=C1/C(=C/c2ccc(N3CCOCC3)o2)SC(=Nc2ccccc2)N1CCc1c[nH]c2ccccc12	1	40*	-3	-55	34
C=CCc1cccc(/C=N/NC(=O)CNc2ccccc2OC)c1O	93*	0	-10	25	-26
O=C(COc1ccc2c(c1)CCC2)N1CCN(c2cccc(C(F)(F)F)c2)CC1	112*	0	0	34	401
COc1ccc(CCNC(=O)c2c(O)c3ccccc3n(C)c2=O)cc1	96*	-3	4	10	10
CCCC[n+]1c2ccccc2cc2ccccc21	93*	13	0	-6	19
Oc1ccccc1/C=N/Nc1nccnc1Cl	97*	-2	-14	-3	42
SMILES	Calb FLC	NadD block	ATG4B inhibitor	FAS-TE inh	SUMO Mot1 rescue
COc1ccc(N(C(=O)CNC(=O)c2cccs2)C(C(=O)NC2CCCC2)c2ccncc2)cc1 (configuration not stated)	6	-2	-7	-2	4
CCN(CC)c1ccc(/C=N/NC(=O)Nc2ccccc2)cc1	-1	-4	8	38	-15
CCCOc1ccc([N+](=O)[O-])cc1C1NC(=S)NC(c2ccccc2)=C1C(=O)OCC (configuration not stated)	-3	0	-11	66*	7
CCOC(=O)c1c(NC(=O)c2nn(CC)cc2Br)sc2c1CCCCC2	2	1	-4	27	858*
COC(=O)/C=C/C(=O)N1CCN(c2ccccc2C)CC1	2	0	-7	-6	439*
O=C1OCCN1C(=O)[C@H]1[C@H](c2ccccc2)C(c2ccccc2)=NN1c1ccccc1	nt	0	0	26	nt
COc1ccc(-c2nc3cc(C)c(Br)c(C)n3c2Cc2ccccc2C(F)(F)F)cc1OC	nt	17	nt	8	nt
COc1ccc(Cl)cc1S(=O)(=O)N1CCCC(C(=O)NCc2ccccn2)C1 (configuration not stated)	-7	-6	0	-5	-4
COc1ccc(S(=O)(=O)N2CCCCC2)cc1NC(=O)c1ccc(OC)c(OC)c1	nt	1	-11	3	nt
COc1ccccc1C(=O)Nc1nnc(CCc2ccccc2)s1	1	-1	3	12	332*
Nc1c(-c2ccccc2)c(CSc2nc3ccccc3[nH]2)nn1-c1ccc(Cl)cc1	3	7	38	14	-8
COCC(CN1CCN(C2=NS(=O)(=O)c3ccccc32)CC1)OC(=O)c1ccc(OC)cc1 (configuration not stated)	-19	-3	1	0	-14
c1ccc2c(Nc3nncs3)c3ccccc3nc2c1	5	-5	5	-1	314*
Cc1nn(-c2ccccc2)c(N2CCCC2)c1/C=N/NC(=O)c1cc2ccccc2cc1O	-3	39*	6	-6	-8
CCCCCCCCC(=O)NNC(=O)c1c(O)c2ccccc2n(CC)c1=O	94*	3	8	10	nt
Nc1nn2c(-c3ccccc3)cc(=O)[nH]c2c1N=Nc1ccc(Br)cc1	nt	77*	14	37	nt
CCOC(=O)c1ccc(NC(=O)Cn2ncc(Cl)c(Cl)c2=O)cc1	64	22	6	12	-15
CCOc1ccccc1C(=O)NCC(=O)NNC(=O)c1csc(N2CCOCC2)n1	nt	4	nt	-4	nt
COc1cc2ccccc2cc1C(=O)N(CCN(C)C)c1nc2ccc(Br)cc2s1	102*	9	11	13	-13
CC(C)(C)C(=O)NNC(=O)c1cnccn1	-12	-8	0	-3	-1
Cc1ccc2cc(C=C(C#N)C#N)c(N3CCCCC3)nc2c1	58*	1	4	0	-13
CCOC(=O)c1c(NC(=O)CNCC(O)CO)sc(C)c1C (configuration not stated)	6	4	-8	0	295*
